# In PubChem BioAssay (NCATS):
# Records with an inconclusive call do not appear. A call without a number means that no potency is given here. Calls of active or inactive are those of the source. Unless noted, calls come from the whole dose curve; as a rule, active = well fitted curve in the direction sought with a large enough effect; inconclusive = small, poorly fitted or top-dose-only effect, or another doubt; inactive = no such curve, though single readings can be large; an effect the other way counts as inactive or inconclusive.
# Tests used:
# [1] = biological target: Glutathione peroxidase 1 (Homo sapiens) (UniProt P07203); test: Primary qHTS Assay for Inhibitors of Recombinant Selenoprotein Glutathione Peroxidase 1 (GPX1) (AID 1845191); note: nearly all actives have a fitted effect of over 65% in size
# In short: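 GR-coupled assay: compounds preincubated 30 min at room temperature with GPX1, then reaction started with CHP; final 10 nM GPX1, 1 mM GSH, 0.5 mM CHP, 0.5 mM NADPH, 100 nM GR, 0.01% BSA, pH 7.5 Tris buffer. NADPH fluorescence (340/450 nm) read at 0 and 15 min.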
# [2] = biological target: Phospholipid hydroperoxide glutathione peroxidase GPX4 (Homo sapiens) (UniProt P36969); test: Primary qHTS Assay for Inhibitors of Recombinant Selenoprotein Glutathione Peroxidase 4 (GPX4) (AID 1845192); note: nearly all actives have a fitted effect of over 65% in size
# In short: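 GR-coupled assay: recombinant GPX4 preincubated 30 min with compound at room temperature; final 200 nM GPX4, 1 mM GSH, 0.5 mM cumene hydroperoxide, 0.5 mM NADPH, 100 nM GR, 0.01% BSA, pH 7.5 Tris. NADPH fluorescence (340/450 nm) read at 0 and 15 min.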
# [3] = biological target: Luciferin 4-monooxygenase (Photinus pyralis) (UniProt P08659); test: Primary firefly luciferase (FLuc) qHTS assay for identification of artifact compounds. (AID 1845220); note: nearly all actives have a fitted effect of over 60% in size
# In short: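 Enzymatic FLuc inhibition assay: compounds pre-exposed to luciferin/ATP (10 uM each) for 15 min, then purified P. pyralis enzyme at 10 nM added. Read-out: luminescence at 5 min.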
# [4] = Primary fluorescence-based thiol-reactive (MSTI) qHTS assay for identification of artifact compounds. (AID 1845221); note: nearly all actives have a fitted effect of over 65% in size; note: potency is the fitted concentration of half-maximal effect
# In short: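 MSTI probe at 4 uM final in 2% DMSO/PBS pH 7.4; compounds, 1 h at room temperature in dark. Fluorescence Ex/Em 525/598 nm, normalised to Acetyl-MSTI and MSTI, fitted to 4-parameter Hill.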
# [5] = tested on: Nanoluciferase (engineered Oplophorus gracilirostris luciferase); test: Primary Nanoluciferase (NLuc) qHTS assay for identification of artifact compounds. (AID 1845222);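 note: NLuc secreted into diluted conditioned medium of S16 cells; series mostly up to about 54 µM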
# In short: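 S16 cell supernatant NLuc, 1:55; cpds qHTS; 15 min RT dark; Nano-Glo substrate 1:100, 5 min; luminescence; Hill fit of % inhibition.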
# [6] = Primary redox qHTS assay for identification of artifact compounds. (AID 1845223)
# In short: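 Amplex Red (25 uM) and HRP (250 mU/mL) in HBSS, with compounds for 15 min, then 250 uM DTT for 30 min, room temperature, dark. Fluorescence 525/598 nm read; normalized to DMSO and 10 uM DA3003; Hill fit.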
# [7] = qHTS drug screen for cell cycle checkpoint inhibitors in PARPi-resistant BRCA-mutant ovarian cancer cell lines. (AID 1963452; calls by dose curve; note: potency is the fitted concentration of half-maximal effect); conditions: PEO1/OlaR viability, CellTiter-Glo luminescence, 96 h; for Z-AUC: stronger effect = lower value
# In short: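 PEO1, PEO4 and PEO1/OlaR ovarian cancer cells, 600 per well, exposed 96 h at 37C to a dilution series. Viability read by CellTiter-Glo luminescence, normalized to DMSO and empty wells; activity summarized as Z-AUC.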
# [8] = measured here: PEO1 parental Z-AUC
# Chain of Glutathione peroxidase 1 (Homo sapiens) (P07203 whole entry, looked up): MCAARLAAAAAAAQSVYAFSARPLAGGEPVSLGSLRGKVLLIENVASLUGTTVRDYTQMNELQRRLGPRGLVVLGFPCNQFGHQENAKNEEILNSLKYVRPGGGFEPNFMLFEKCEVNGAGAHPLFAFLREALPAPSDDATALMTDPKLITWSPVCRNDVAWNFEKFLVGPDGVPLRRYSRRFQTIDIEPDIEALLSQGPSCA
# Chain of Phospholipid hydroperoxide glutathione peroxidase GPX4 (Homo sapiens) (P36969 whole entry, looked up): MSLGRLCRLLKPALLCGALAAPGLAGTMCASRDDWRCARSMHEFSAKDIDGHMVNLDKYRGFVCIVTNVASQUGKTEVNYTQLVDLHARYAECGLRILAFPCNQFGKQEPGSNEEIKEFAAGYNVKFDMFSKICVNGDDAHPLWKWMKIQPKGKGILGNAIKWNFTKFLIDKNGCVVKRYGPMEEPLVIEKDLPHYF
SMILES,Potency [1],Potency [2],Potency [3],Potency [4],Potency [5],Potency [6],Z-AUC [7],"Z-AUC [7, 8]",Z-AUC ([7]; measured here: PEO4 Z-AUC),Potency [7]
OC[C@H]1O[C@@H](OC(CCCCc2ccc(O)cc2)CCc2ccc(O)cc2)[C@H](O[C@@H]2OC[C@](O)(CO)[C@H]2O)[C@@H](O)[C@@H]1O (stereo partly drawn),inactive,inactive,inactive,inactive,inactive,inactive,–,–,–,–
COC(=O)C1=COC(OC2OC(CO)C(O)C(O)C2O)C2C1CC(OC(=O)C(O)CC(=O)O)C2C (stereo not drawn),inactive,inactive,inactive,13 µM (active),inactive,inactive,–,–,–,–
O=C(Nc1cccnn1)N1CCC(=Cc2cccc(Oc3ccc(C(F)(F)F)cn3)c2)CC1,inactive,inactive,inactive,inactive,inactive,inactive,-0.753 (inactive),-0.539,-0.803,–
CCCCN(CCCC)C(=O)CN1C[C@H](c2ccc3c(c2)OCO3)[C@@H](C(=O)O)[C@@H]1c1ccc(OC)cc1,inactive,inactive,inactive,inactive,inactive,inactive,0.882 (inactive),0.661,0.129,–
NS(=O)(=O)OC[C@@H]1C[C@@H](n2ccc3c(N[C@H]4CCc5ccccc54)ncnc32)C[C@@H]1O,inactive,inactive,inactive,inactive,inactive,–,–,-1.6,-1.88,0.347 µM (active)
CC(C)(O)c1ccc2c(c1)C(=O)CC1[C@](C)(CO)CCC[C@]21C (stereo partly drawn),inactive,inactive,inactive,13.1 µM (active),–,inactive,–,–,–,–
CC(C)(O)CNc1nc(Nc2ccnc(C(F)(F)F)c2)nc(-c2cccc(C(F)(F)F)n2)n1,inactive,inactive,inactive,inactive,inactive,inactive,0.352 (inactive),0.62,0.79,–
O=C(NC[C@H](O)CN1CCc2ccccc2C1)c1cc(NC2COC2)ncn1,inactive,inactive,inactive,inactive,inactive,–,0.421 (inactive),0.62,0.347,–
CCNC(=O)CCC/C=C\C[C@@H]1[C@@H](/C=C/C(O)CCc2ccccc2)[C@@H](O)C[C@@H]1O (stereo partly drawn),inactive,inactive,inactive,inactive,inactive,inactive,1.72 (inactive),1.41,1.49,–
C=CC1(C)CC(O)C2(CCC3C(C)(C(=O)O)CCCC3(C)C2=O)C1 (stereo not drawn),inactive,inactive,inactive,inactive,–,inactive,–,–,–,–
CCOC(=O)[C@H]1O[C@@H]1C(=O)N[C@@H](CC(C)C)C(=O)NCCC(C)C,inactive,inactive,inactive,inactive,inactive,inactive,-0.23 (inactive),0.731,0.891,–
Cc1nc2c(-c3cnc(N)nc3)nc(N3CCOCC3)nc2n1C(C)C,inactive,inactive,inactive,inactive,inactive,inactive,–,-1.56,-1.63,0.436 µM (active)
CC(C)N(C[C@H]1O[C@@H](n2cnc3c(N)ncnc32)[C@H](O)[C@@H]1O)C1CC(CCc2nc3ccc(C(C)(C)C)cc3[nH]2)C1 (stereo partly drawn),inactive,inactive,inactive,inactive,inactive,inactive,1.59 (inactive),1.75,1.7,–
CNc1nc(Nc2cnn([C@H]3CCN(C4COC4)C[C@@H]3F)c2Cl)ncc1C(F)(F)F,inactive,inactive,inactive,inactive,inactive,inactive,-0.479 (inactive),-0.0727,0.0395,–
O=c1ccn([C@@H]2O[C@H](CO)[C@@H](O)[C@H]2O)c(=O)[nH]1,inactive,inactive,inactive,inactive,inactive,inactive,1.3 (inactive),1.05,0.867,–
Cc1cc(C)cc(NC(=O)Cc2ccc(OC(C)(C)C(=O)O)cc2)c1,inactive,inactive,inactive,inactive,inactive,inactive,-0.433 (inactive),-0.359,-0.00799,–
